Test results: PubChem BioAssay (NCI)
Compounds without any hit were thinned out: in the full panel of roughly 83,000, 20% have a hit.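 Single-concentration screen, 48 h exposure, 96-well plates. Endpoint: percent growth. Below 10 = active.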 Activity calls are given as the source filed them.

Tested on: NCI/ADR-RES ovarian
Experiment: NCI-60 one-dose screen, 48 h (100 = growth as untreated, 0 = no growth, -100 = all killed)
Details: 10 µM unless noted

Row | Compound | growth
1 | CC1=C(C(=O)Nc2ccccc2)C(c2cccc3ccccc23)n2c(nc3ccccc32)N1 (configuration not stated) | 32.2% (inactive)
2 | COc1ccc(NC(=O)CSc2nnc(-c3ccc(-c4nc5ccccc5[nH]4)cc3)o2)cc1 | 50.1% (inactive)
3 | COc1cc2cc(C(=O)N3C[C@@H](CCl)c4c3cc(OC(=O)N(C)CCSSCCN3CCOCC3)c3ccccc43)[nH]c2c(OC)c1OC | -33.4% (active)
4 | CC(=O)C[n+]1cccc2c3ccccc3ccc21 | 107% (inactive)
5 | CC[C@]12C=CCN3CC[C@]4(C(=C(C(=O)OC)C1)Nc1cc(OC)c([C@@H]5[C@H]6O[C@H]6[C@@]6(CC)CC(C(=O)OC)=C7Nc8cc(O)ccc8[C@@]78CCN5[C@@H]68)cc14)[C@@H]32 | 6.92% (active)
6 | Cc1ccccc1Nc1nnc(-c2c[nH]c3ccccc23)o1 | -20.2% (active)
7 | COc1cncc(-c2ccc3ncnc(N4CCc5ccc(Cl)cc54)c3c2)c1 | 1.41% (active)
8 | Clc1ccc2c(NCCNC34CC5CC(CC(C5)C3)C4)ccnc2c1 | -71.3% (active)
9 | Cn1cc(-c2cc(N)n3nc(-c4c[nH]c5ccccc45)cc3n2)c2cc(Br)ccc21 | -18.4% (active)
10 | Cc1nn(-c2ccccc2)c2nc(C)n(CC(=O)N/N=C/c3cccc([N+](=O)[O-])c3)c(=O)c12 | 97% (inactive)
11 | Cc1ccc(S(=O)(=O)Nc2ccc(-c3ccc4c(c3)NC(=O)/C4=C\c3ccc[nH]3)cc2)cc1 | 89% (inactive)
12 | O=C1c2cccc3c(N4CCN(c5ccccc5)CC4)ccc(c23)C(=O)N1c1cccc(-c2nn(-c3ccccc3)cc2-c2nc3ccccc3s2)c1 | 98.3% (inactive)
13 | COc1ccc(-c2cc(-c3cc(C(C)C)c(O)cc3C)nn2-c2ccc(S(N)(=O)=O)cc2)cc1 | -17.2% (active)
14 | Clc1ccc(-c2nc3c4c(-c5ccccc5)c(-c5ccccc5)n(Cc5ccccc5)c4ncn3n2)cc1 | 70.9% (inactive)
15 | Cc1ccc(-c2cc(C(=O)N=Nc3c(O)[nH]c4ccc(F)cc34)c3ccccc3n2)cc1 | 3.61% (active)
16 | COc1ccc(/C=C/c2nc3ccccc3n3c(-c4cccc([N+](=O)[O-])c4)nnc23)cc1 | -27% (active)

Row | Compound | growth
17 | O=C(c1ccc(O)cc1)C1[C@H](c2ccc(Cl)cc2)[C@@H](c2ccccc2)NC12C(=O)Nc1ccccc12 (some centres not stated) | -35% (active)
18 | N#C/C(=C1/C(=O)Nc2ccccc21)c1nnc(NC(=O)c2ccc(-n3c(=O)[nH]c4ccccc4c3=O)cc2)s1 | 22.9% (inactive)
19 | CN(C(=O)CN1C(=O)/C(=C/c2ccco2)SC1=S)C1CCS(=O)(=O)C1 (configuration not stated) | 96.4% (inactive)
20 | COc1c2c(cc3c1C(CCc1ccccc1)N(C)CC3)OCO2 (configuration not stated) | 1.62% (active)
21 | COc1cc(C2CC(c3ccc(F)cc3)=Nc3c(N)nc(N)nc3N2)ccc1Oc1nc(Nc2ccc(F)cc2)nc(N(C)C)n1 (configuration not stated) | 48.5% (inactive)
22 | CC(C)C[C@H](NC(=O)CNC(=O)C[C@H]1O[C@@H]2OC3(C)CC[C@H]4[C@H](C)CC[C@@H]([C@H]1C)[C@@]24O3)B(O)O | 92.6% (inactive)
23 | Cc1[nH]nc2ccc3nc(-c4cnn(CCO)c4)c4c(c3c12)CCCC4 | 73.5% (inactive)
24 | CCCN(CCC)S(=O)(=O)c1ccc(C(=O)O)cc1.CCCN(CCC)S(=O)(=O)c1ccc(C(=O)O)cc1.[Cl][Pt+2][Cl].[NH2-].[NH2-] | 101% (inactive)
25 | COc1ccc(N=Nc2c(N)nn3c(-c4ccc5c(c4)C=S=C5)ccnc23)cc1 | 3.61% (active)
26 | O=C(NNC(=O)c1ccc(OCc2nc3ccc(Cl)cc3[nH]2)cc1)Nc1ccc(Cl)c(Cl)c1 | 94.1% (inactive)
27 | Cc1nc(Nc2ccccn2)sc1C1=NNC(c2ccccc2F)C1 (configuration not stated) | 20.9% (inactive)
28 | COc1ccc(-c2nc3ccccc3n2CC(=O)N=Nc2c(O)[nH]c3ccc(Br)cc23)cc1 | 78.9% (inactive)
29 | CC[C@]12C=CCN3CC[C@@]4(c5ccc(OC)cc5N(C)[C@H]4[C@@](O)(C(=O)OC)[C@@H]1OC(=O)CCC[P+](c1ccc(OC)cc1)(c1ccc(OC)cc1)c1ccc(OC)cc1)[C@@H]32 | 79.9% (inactive)
30 | COc1ccc(-c2cc(C(=O)N=Nc3c(O)[nH]c4ccc(Cl)cc34)c3ccccc3n2)cc1OC | 98.2% (inactive)
31 | Fc1ccc(Nc2nnc(-c3c[nH]c4ccccc34)o2)cc1 | 74.6% (inactive)
32 | O=C(NN1C(=O)/C(=C/C=C/c2ccc([N+](=O)[O-])o2)SC1=S)c1ccc(O)cc1 | -22.3% (active)
